Experimental data from PubChem BioAssay AID1159580 (chemical genetic matrix, 2015).
Values joined by “and” are separate entries in the source; they are usually repeats but may differ in a detail not shown here. Equal values may be shown once. Hit rate of the full screen: of about 5,500 compounds, about 2,000 (36%) were called active. Not shown: some 18% with an inconclusive outcome. Cut-off read from the data, not from the text of the source: active = normalized growth mostly below about 0.91 (no sharp cut-off); inconclusive = no clear call, values can overlap the other calls; inactive = mostly above about 0.92. The list shows a part of the results.

Assay: chemical genetic growth profiling, strain panel (AID 1159580);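 note: tested at 20 µM; growth read once vehicle control cultures reached saturation at 30 °C; 1 = growth at the plate median or of vehicle wells; lower values mean less growth of the strain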
Conditions: growth OD

Measured: normalized growth

N[C@@H]1CONC1=O
inactive: S. cerevisiae deletion strains, locus YAL021C, strain ccr4, active compounds read low 0.982 | S. cerevisiae deletion strains, locus YAL026C, strain drs2, active compounds read low 0.977 | S. cerevisiae deletion strains, locus YAL030W, strain snc1, active compounds read low 0.973 | S. cerevisiae deletion strains, locus YBL061C, strain skt5, active compounds read low 0.963 | S. cerevisiae deletion strains, locus YBR009C, strain hhf1, active compounds read low 1.02 | S. cerevisiae deletion strains, locus YBR021W, strain FUR4, active compounds read low 1.01 | S. cerevisiae deletion strains, locus YBR023C, strain chs3, active compounds read low 0.975 | S. cerevisiae deletion strains, locus YBR171W, strain sec66, active compounds read low 0.974 | S. cerevisiae deletion strains, locus YBR229C, strain ROT2, active compounds read low 1.01 | S. cerevisiae deletion strains, locus YBR231C, strain swc5, active compounds read low 1.01 | S. cerevisiae deletion strains, locus YBR279W, strain paf1, active compounds read low 0.964 | S. cerevisiae deletion strains, locus YCL011C, strain gbp2, active compounds read low 0.969 | S. cerevisiae deletion strains, locus YCL016C, strain dcc1, active compounds read low 0.953 | S. cerevisiae deletion strains, locus YCL029C, strain bik1, active compounds read low 1.01 | S. cerevisiae deletion strains, locus YCL069W, strain vba3, active compounds read low 0.98 | S. cerevisiae deletion strains, locus YCR088W, strain abp1, active compounds read low 0.981 | S. cerevisiae deletion strains, locus YDL005C, strain med2, active compounds read low 0.958 | S. cerevisiae deletion strains, locus YDL035C, strain GPR1, active compounds read low 1.03 | S. cerevisiae deletion strains, locus YDL040C, strain nat1, active compounds read low 0.971 | S. cerevisiae deletion strains, locus YDL074C, strain BRE1, active compounds read low 1.02 | S. cerevisiae deletion strains, locus YDL101C, strain DUN1, active compounds read low 1.02 | S. cerevisiae deletion strains, locus YDL185W, strain tfp1, active compounds read low 1.02 | S. cerevisiae deletion strains, locus YDL192W, strain arf1, active compounds read low 1.01 | S. cerevisiae deletion strains, locus YDR001C, strain nth1, active compounds read low 0.986 | S. cerevisiae deletion strains, locus YDR069C, strain doa4, active compounds read low 1.01 | S. cerevisiae deletion strains, locus YDR101C, strain arx1, active compounds read low 1 | S. cerevisiae deletion strains, locus YDR137W, strain rgp1, active compounds read low 1.01 | S. cerevisiae deletion strains, locus YDR159W, strain sac3, active compounds read low 0.995 | S. cerevisiae deletion strains, locus YDR162C, strain NBP2, active compounds read low 1.03 | S. cerevisiae deletion strains, locus YDR195W, strain ref2 0.983 | S. cerevisiae deletion strains, locus YDR297W, strain sur2, active compounds read low 0.993 | S. cerevisiae deletion strains, locus YDR318W, strain mcm21, active compounds read low 1.02 | S. cerevisiae deletion strains, locus YDR334W, strain swr1, active compounds read low 0.97 | S. cerevisiae deletion strains, locus YDR335W, strain msn5, active compounds read low 0.991 | S. cerevisiae deletion strains, locus YDR388W, active compounds read low 1.01 | S. cerevisiae deletion strains, locus YDR392W, strain spt3, active compounds read low 0.934 | S. cerevisiae deletion strains, locus YDR502C, strain sam2, active compounds read low 1.02 | S. cerevisiae deletion strains, locus YEL003W, strain gim4, active compounds read low 0.992 | S. cerevisiae deletion strains, locus YEL037C, strain rad23, active compounds read low 0.982 | S. cerevisiae deletion strains, locus YEL061C, strain CIN8 (second series), active compounds read low 1 | S. cerevisiae deletion strains, locus YEL061C, strain CIN8, active compounds read low 1.01 | S. cerevisiae deletion strains, locus YER015W, strain faa2, active compounds read low 0.99 | S. cerevisiae deletion strains, locus YER016W, strain bim1, active compounds read low 0.946 | S. cerevisiae deletion strains, locus YER110C, active compounds read low 1.02 | S. cerevisiae deletion strains, locus YER111C, strain swi4, active compounds read low 0.992 | S. cerevisiae deletion strains, locus YER155C, strain BEM2 (second series), active compounds read low 1.03 | S. cerevisiae deletion strains, locus YER155C, strain BEM2, active compounds read low 0.999 | S. cerevisiae deletion strains, locus YER167W, strain BCK2, active compounds read low 1.01 | S. cerevisiae deletion strains, locus YFR010W, strain ubp6, active compounds read low 0.997 | S. cerevisiae deletion strains, locus YGL078C, strain dbp3, active compounds read low 1.01 | S. cerevisiae deletion strains, locus YGL086W, strain mad1, active compounds read low 1.01 | S. cerevisiae deletion strains, locus YGL167C, strain pmr1, active compounds read low 0.987 | S. cerevisiae deletion strains, locus YGL173C, strain kem1, active compounds read low 0.984 | S. cerevisiae deletion strains, locus YGL227W, strain vid30, active compounds read low 0.961 | S. cerevisiae deletion strains, locus YGL240W, strain doc1, active compounds read low 1.01 | S. cerevisiae deletion strains, locus YGL248W, strain PDE1, active compounds read low 1.01 | S. cerevisiae deletion strains, locus YGL253W, strain hxk2, active compounds read low 0.969 | S. cerevisiae deletion strains, locus YGR135W, strain pre9, active compounds read low 1.02 | S. cerevisiae deletion strains, locus YGR252W, strain gcn5, active compounds read low 1.02 | S. cerevisiae deletion strains, locus YHR013C, strain ard1, active compounds read low 0.964 | S. cerevisiae deletion strains, locus YHR027C, strain rpn1, active compounds read low 1 | S. cerevisiae deletion strains, locus YHR030C, strain SLT2, active compounds read low 1.01 and 1.03 | S. cerevisiae deletion strains, locus YHR079C, strain IRE1 (second series), active compounds read low 1.01 | S. cerevisiae deletion strains, locus YHR079C, strain IRE1, active compounds read low 1.03 | S. cerevisiae deletion strains, locus YHR094C, strain hxt1, active compounds read low 1.01 | S. cerevisiae deletion strains, locus YHR129C, strain ARP1, active compounds read low 1.01 | S. cerevisiae deletion strains, locus YHR142W, strain chs7, active compounds read low 0.981 | S. cerevisiae deletion strains, locus YHR200W, strain rpn10, active compounds read low 1.01 | S. cerevisiae deletion strains, locus YIL066C, strain RNR3, active compounds read low 1.03 | S. cerevisiae deletion strains, locus YIL073C, strain SPO22, active compounds read low 1.02 | S. cerevisiae deletion strains, locus YIL125W, strain kgd1, active compounds read low 1.02 | S. cerevisiae deletion strains, locus YIR030C, strain dcg1, active compounds read low 1.04 | S. cerevisiae deletion strains, locus YJL092W, strain hpr5, active compounds read low 0.992 | S. cerevisiae deletion strains, locus YJL095W, strain BCK1 (second series), active compounds read low 0.975 | S. cerevisiae deletion strains, locus YJL095W, strain BCK1, active compounds read low 1.02 and 1.03 | S. cerevisiae deletion strains, locus YJL115W, strain asf1, active compounds read low 0.968 | S. cerevisiae deletion strains, locus YJL129C, strain trk1, active compounds read low 0.977 | S. cerevisiae deletion strains, locus YJL134W, strain LCB3, active compounds read low 1.01 | S. cerevisiae deletion strains, locus YJL154C, strain vps35, active compounds read low 0.985 | S. cerevisiae deletion strains, locus YJL164C, strain tpk1, active compounds read low 1 | S. cerevisiae deletion strains, locus YJL166W, strain qcr8, active compounds read low 0.998 | S. cerevisiae deletion strains, locus YJL168C, strain set2, active compounds read low 1.01 | S. cerevisiae deletion strains, locus YJL187C, strain SWE1 (second series), active compounds read low 1.05 | S. cerevisiae deletion strains, locus YJR043C, strain POL32, active compounds read low 1 | S. cerevisiae deletion strains, locus YJR066W, strain TOR1, active compounds read low 0.979 | S. cerevisiae deletion strains, locus YJR075W, strain HOC1, active compounds read low 1.02 | S. cerevisiae deletion strains, locus YKL009W, strain mrt4, active compounds read low 1.03 | S. cerevisiae deletion strains, locus YKL068W, active compounds read low 1.01 | S. cerevisiae deletion strains, locus YKL085W, strain MDH1 (second series), active compounds read low 1.05 | S. cerevisiae deletion strains, locus YKL085W, strain MDH1, active compounds read low 1.05 | S. cerevisiae deletion strains, locus YKL160W, strain elf1, active compounds read low 0.935 | S. cerevisiae deletion strains, locus YKR001C, strain vps1, active compounds read low 1.02 | S. cerevisiae deletion strains, locus YKR026C, strain gcn3, active compounds read low 0.986 | S. cerevisiae deletion strains, locus YKR091W, strain srl3, active compounds read low 0.983 | S. cerevisiae deletion strains, locus YLL001W, strain dnm1, active compounds read low 1.01 | S. cerevisiae deletion strains, locus YLL026W, active compounds read low 0.983 | S. cerevisiae deletion strains, locus YLL041C, strain sdh2, active compounds read low 0.975 | S. cerevisiae deletion strains, locus YLR027C, strain aat2, active compounds read low 0.997 | S. cerevisiae deletion strains, locus YLR039C, strain RIC1, active compounds read low 0.975 | S. cerevisiae deletion strains, locus YLR058C, strain SHM2, active compounds read low 1.02 | S. cerevisiae deletion strains, locus YLR102C, strain apc9, active compounds read low 1.01 | S. cerevisiae deletion strains, locus YLR113W, strain HOG1, active compounds read low 1.03 | S. cerevisiae deletion strains, locus YLR221C, strain rsa3, active compounds read low 1.03 | S. cerevisiae deletion strains, locus YLR258W, strain gsy2, active compounds read low 0.97 | S. cerevisiae deletion strains, locus YLR262C, strain YPT6 (second series), active compounds read low 1 | S. cerevisiae deletion strains, locus YLR262C, strain YPT6, active compounds read low 1.01 | S. cerevisiae deletion strains, locus YLR268W, strain sec22, active compounds read low 1.02 | S. cerevisiae deletion strains, locus YLR320W, strain mms22, active compounds read low 0.997 | S. cerevisiae deletion strains, locus YLR330W, strain CHS5, active compounds read low 1.01 | S. cerevisiae deletion strains, locus YLR342W, strain FKS1 (second series), active compounds read low 1.02 | S. cerevisiae deletion strains, locus YLR342W, strain FKS1, active compounds read low 0.99 | S. cerevisiae deletion strains, locus YLR357W, strain rsc2, active compounds read low 0.948 | S. cerevisiae deletion strains, locus YLR370C, strain arc18, active compounds read low 0.968 | S. cerevisiae deletion strains, locus YLR371W, strain rom2, active compounds read low 0.998 | S. cerevisiae deletion strains, locus YLR384C, strain iki3, active compounds read low 0.991 | S. cerevisiae deletion strains, locus YLR418C, strain cdc73, active compounds read low 1.06 | S. cerevisiae deletion strains, locus YML016C, strain PPZ1, active compounds read low 1.01 | S. cerevisiae deletion strains, locus YML032C, strain rad52, active compounds read low 1.01 | S. cerevisiae deletion strains, locus YML120C, strain ndi1, active compounds read low 0.994 | S. cerevisiae deletion strains, locus YML124C, strain tub3, active compounds read low 1.02 | S. cerevisiae deletion strains, locus YMR058W, strain fet3, active compounds read low 1.03 | S. cerevisiae deletion strains, locus YMR078C, strain ctf18, active compounds read low 1.02 | S. cerevisiae deletion strains, locus YMR125W, strain sto1, active compounds read low 0.968 | S. cerevisiae deletion strains, locus YMR129W, active compounds read low 0.969 | S. cerevisiae deletion strains, locus YMR205C, strain PFK2, active compounds read low 0.994 | S. cerevisiae deletion strains, locus YMR223W, strain ubp8, active compounds read low 1.03 | S. cerevisiae deletion strains, locus YMR231W, strain pep5, active compounds read low 0.98 | S. cerevisiae deletion strains, locus YMR307W, strain GAS1, active compounds read low 0.923 | S. cerevisiae deletion strains, locus YNL067W, strain RPL9B, active compounds read low 1.02 | S. cerevisiae deletion strains, locus YNL071W, strain lat1, active compounds read low 0.996 | S. cerevisiae deletion strains, locus YNL183C, strain NPR1, active compounds read low 0.973 | S. cerevisiae deletion strains, locus YNL209W, strain ssb2, active compounds read low 0.989 | S. cerevisiae deletion strains, locus YNL233W, strain BNI4, active compounds read low 1.02 | S. cerevisiae deletion strains, locus YNL248C, strain rpa49, active compounds read low 0.94 | S. cerevisiae deletion strains, locus YNL250W, strain rad50, active compounds read low 1.01 | S. cerevisiae deletion strains, locus YNL271C, strain bni1, active compounds read low 1.02 | S. cerevisiae deletion strains, locus YNL298W, strain CLA4, active compounds read low 1.01 | S. cerevisiae deletion strains, locus YNL307C, strain MCK1, active compounds read low 1.02 | S. cerevisiae deletion strains, locus YNL322C, strain KRE1 (second series), active compounds read low 0.947 | S. cerevisiae deletion strains, locus YNR049C, strain mso1, active compounds read low 0.982 | S. cerevisiae deletion strains, locus YNR052C, strain pop2, active compounds read low 1.02 | S. cerevisiae deletion strains, locus YOL012C, strain htz1 0.629 | S. cerevisiae deletion strains, locus YOL147C, strain pex11, active compounds read low 1.01 | S. cerevisiae deletion strains, locus YOR001W, strain rrp6, active compounds read low 1.02 | S. cerevisiae deletion strains, locus YOR061W, strain CKA2, active compounds read low 1.02 | S. cerevisiae deletion strains, locus YOR069W, strain VPS5, active compounds read low 1.02 | S. cerevisiae deletion strains, locus YOR070C, strain gyp1, active compounds read low 0.984 | S. cerevisiae deletion strains, locus YOR080W, strain dia2, active compounds read low 0.967 | S. cerevisiae deletion strains, locus YOR083W, strain WHI5, active compounds read low 0.908 | S. cerevisiae deletion strains, locus YOR106W, strain vam3, active compounds read low 0.937 | S. cerevisiae deletion strains, locus YOR136W, strain idh2, active compounds read low 1.02 | S. cerevisiae deletion strains, locus YOR144C, strain elg1, active compounds read low 1.02 | S. cerevisiae deletion strains, locus YOR184W, strain ser1, active compounds read low 1.02 | S. cerevisiae deletion strains, locus YOR231W, strain MKK1, active compounds read low 1.04 | S. cerevisiae deletion strains, locus YOR265W, strain rbl2, active compounds read low 0.986 | S. cerevisiae deletion strains, locus YOR270C, strain vph1, active compounds read low 1.05 | S. cerevisiae deletion strains, locus YOR290C, strain snf2, active compounds read low 0.951 | S. cerevisiae deletion strains, locus YOR316C, strain cot1, active compounds read low 1.02 | S. cerevisiae deletion strains, locus YPL051W, strain arl3, active compounds read low 0.957 | S. cerevisiae deletion strains, locus YPL078C, strain atp4, active compounds read low 0.963 | S. cerevisiae deletion strains, locus YPL106C, strain sse1, active compounds read low 0.953 | S. cerevisiae deletion strains, locus YPL240C, strain hsp82, active compounds read low 1 | S. cerevisiae deletion strains, locus YPL256C, strain CLN2, active compounds read low 1.12 | S. cerevisiae deletion strains, locus YPR119W, strain clb2, active compounds read low 1.02 | S. cerevisiae deletion strains, locus YPR141C, strain kar3, active compounds read low 1.02 | S. cerevisiae deletion strains, locus YPR163C, strain tif3, active compounds read low 1.02 | S. cerevisiae deletion strains, locus YPR167C, strain met16, active compounds read low 1.02 | S. cerevisiae deletion strains, strain wtn01, active compounds read low 1.02 | S. cerevisiae strains, strain wild type, active compounds read low 1.01
